{
  "source": "PubChem BioAssay (Tox21)",
  "note": "“And” between values parts separate entries of the source, which are not always exact repeats. Equal values may be shown once. Results filed as inconclusive are left out. A call without a number means that no potency is given here. Values without a mark were called inactive. The source made the active and inactive calls. The call rests on the fitted dose curve. Potency means the concentration at half of the fitted maximal effect.",
  "data": [
    {"assay": "qHTS assay for small molecules that induce genotoxicity in human embryonic kidney cells expressing luciferase-tagged ATAD5 - cell viability (AID 651634); further: nearly all actives have a fitted effect of over 25% in size", "conditions": "HEK293T ATAD5-luc cells viability, CellTiter-Fluor, 15.5 h; series mostly up to 83.3 µM", "text": "National Center for Advancing Translational Sciences [NCATS]\nNIH Chemical Genomics Center [NCGC]\nU.S. Environmental Protection Agency [EPA]\nNational Institutes of Environmental Health Sciences [NIEHS]\nNational Toxicology Program [NTP]\nU.S. Food and Drug Administration [FDA]\nEnhanced Level of Genome Instability Gene 1 (ELG1; human ATAD5) protein levels increase in response to various types of DNA damage. Using a luciferase reporter-gene tagged with ElG1, a cell-based assay [developed by Kyungjae Myung, NHGRI, NIH] was used to measure the induction of ATAD5 in human embryonic kidney cells (HEK293T). So, increase in luciferase activity can be used to identify the compounds that cause genetic stress. In addition to genotoxicity, these cells were also used to test for cytotoxicity by measuring the protease activity within live cells.\nTox21 Assay Protocol Summary:\nFor cytotoxicity screening, 2,000 cells in 5 uL/well were dispensed into white, solid-bottom 1536-well plates using a Multidrop Combi (Thermo Scientific) dispenser. Following transfer of 23 nL compound or DMSO vehicle by a pin tool, the plates were incubated 15.5 hr at 37C and 5% CO2. 1 ul CellTiter-Fluor reagent (Promega, Madison, WI) was then added to each plate and following 30 min incubation at 37C, fluorescence intensity was quantified on a ViewLux CCD-based plate reader.", "values": [
      {"smiles": "CCC(=O)C(=O)CC", "Potency": "inactive"},
      {"smiles": "FC(F)(F)c1cccc(Cl)c1", "Potency": "inactive"},
      {"smiles": "COc1ccc(NC(=O)CC(C)=O)cc1", "Potency": "inactive"},
      {"smiles": "Cc1nc2n(c(=O)c1CCN1CCC(c3noc4cc(F)ccc34)CC1)CCCC2", "Potency": "inactive"},
      {"smiles": "C[Si](Cl)(c1ccccc1)c1ccccc1", "Potency": "inactive"},
      {"smiles": "CCO[C@@H]1O[C@H](C(COCc2ccccc2)OCc2ccccc2)[C@H](OCc2ccccc2)[C@H]1O", "note": "(stereo not given in full)", "Potency": "inactive"},
      {"smiles": "CC(=O)CC(=O)Nc1ccc(S(=O)(=O)O)cc1", "Potency": "inactive"},
      {"smiles": "COc1cccc(OC)c1C(=O)O", "Potency": "inactive"},
      {"smiles": "CCO[Si](OCC)(OCC)OCC", "Potency": "inactive"},
      {"smiles": "CC(C)(C)CC(C)(C)c1ccc(Nc2ccc(C(C)(C)CC(C)(C)C)cc2)cc1", "activity, negative = cytotoxicity": "13.9% [at 8.08 µM]"},
      {"smiles": "c1ccc(SSc2ccccc2)cc1", "Potency": "inactive"},
      {"smiles": "[Cu+]", "Potency": "inactive"},
      {"smiles": "OC/C=C/CO", "Potency": "inactive"},
      {"smiles": "Sc1nc2ccccc2s1", "Potency": "inactive"},
      {"smiles": "O=C(O)c1ccc2cc(C(=O)O)ccc2c1", "Potency": "inactive"},
      {"smiles": "O=C(O)c1cc(-c2ccc(F)cc2F)ccc1O", "Potency": "inactive"},
      {"smiles": "O=C(O)Cc1ccccc1Nc1c(Cl)cccc1Cl", "Potency": "inactive"},
      {"smiles": "CCCCOC(=O)CO", "Potency": "inactive"},
      {"smiles": "COc1cccc2c1C(=O)c1c(O)c3c(c(O)c1C2=O)C[C@@](O)(C(C)=O)C[C@@H]3O[C@H]1C[C@H](N)[C@H](O)[C@H](C)O1", "Potency": "9.44 µM (active) and 30.8 µM (active)"},
      {"smiles": "Cc1c(C)c([N+](=O)[O-])c(C(C)(C)C)c([N+](=O)[O-])c1C", "Potency": "inactive"},
      {"smiles": "Cc1cc(C(C)(C)C)cc(C)c1CC1=NCCN1", "Potency": "inactive"},
      {"smiles": "Cc1cc(=O)oc2cc(O)cc(O)c12", "Potency": "inactive"},
      {"smiles": "CCc1cccc(CC)c1NC(=O)CN(CC(=O)O)CC(=O)O", "Potency": "inactive"},
      {"smiles": "C1CCC(SSC2CCCCC2)CC1", "Potency": "inactive"},
      {"smiles": "S=c1nccc[nH]1", "Potency": "inactive"},
      {"smiles": "CC(=O)c1ccc(C(C)=O)cc1", "Potency": "inactive"},
      {"smiles": "O=C(/C=C/c1ccccc1)OC/C=C/c1ccccc1", "Potency": "inactive"},
      {"smiles": "Cc1nc(-c2ccc(Cl)cc2)oc1COC(C)(C)C(=O)O", "Potency": "inactive"},
      {"smiles": "Cc1cc(-c2ccc(N=Nc3cc(S(=O)(=O)O)c4ccccc4c3N)c(C)c2)ccc1N=Nc1cc(S(=O)(=O)O)c2ccccc2c1N", "Potency": "inactive"},
      {"smiles": "C[C@@H](O)[C@H](N)C(=O)O", "Potency": "inactive"},
      {"smiles": "O=C(O)c1cc(N=Nc2ccc([N+](=O)[O-])cc2)ccc1O", "Potency": "53.5 µM (active)"},
      {"smiles": "C=Cc1cccc(C)c1", "Potency": "inactive"},
      {"smiles": "O[C@@H]([C@H](O)[C@H](O)CBr)[C@H](O)CBr", "Potency": "inactive"},
      {"smiles": "O=C(O)O", "activity, negative = cytotoxicity": "16.8% [at 8.08 µM]"},
      {"smiles": "Cc1cc(-n2nc3ccc(Cl)cc3n2)c(O)c(C(C)(C)C)c1", "Potency": "inactive"},
      {"smiles": "CCC(=O)OC(=O)CC", "Potency": "inactive"},
      {"smiles": "CN(C)Cc1ccccc1O", "Potency": "inactive"},
      {"smiles": "Cc1cccc2cccnc12", "Potency": "inactive"},
      {"smiles": "CC(C(=O)O)c1ccc2c(c1)[nH]c1ccc(Cl)cc12", "note": "(stereo not given)", "Potency": "inactive"},
      {"smiles": "C=CC(C)(CCC=C(C)C)OC=O", "note": "(stereo not given)", "Potency": "inactive"}
    ]}
  ]
}
